From the supplement of paper PMC10849652
About 7,900 targets were measured; listed, in parts, are those with a hit and a random draw of the rest. About 0.6% of all pairs of compound and target were hits. Unmarked numbers belong to inactive results.

How the values were obtained:
Assay in all cases: log2 fold change, soluble protein after heating vs DMSO (PISA); higher = thermal stabilisation; K562 cells, 10 uM, 30 min; active = over 0.2 and 3.5 SD of the protein, either way, in both replicates (recomputed)
[1] = compound: NC(=O)Nc1cc(-c2cccc(F)c2)sc1C(=O)N[C@H]1CCCNC1
Outline: (§1)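 K562 cells (2×10^6 cells/mL) were treated with 10 μM compound for 30 min, and aliquots were heated for 3 min over 48°C-58°C. Pooled aliquots were extracted in PBS with 0.5% NP-40 at 4°C, and the supernatant after 21,000xg for 90 min was measured by TMTpro 16plex LC-MS/MS with channel sums equalised. Reported thermal stability, relative to control samples and from duplicates, is a log2 fold change.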

[2] = compound: NC(=O)c1cnc(N[C@@H]2CCCC[C@@H]2N)nc1Nc1cccc(-n2nccn2)c1
Outline: as §1

[3] = compound: NC1(c2ccc(-c3nc4ccn5c(=O)[nH]nc5c4cc3-c3ccccc3)cc2)CCC1
Outline: as §1

[4] = compound: NCC(=O)Nc1ccc(-n2nc(C(F)(F)F)cc2-c2ccc3c(ccc4ccccc43)c2)cc1
Outline: as §1

entinostat = compound: Nc1ccccc1NC(=O)c1ccc(CNC(=O)OCc2cccnc2)cc1 [entinostat]
Outline: as §1

vorinostat = compound: O=C(CCCCCCC(=O)Nc1ccccc1)NO [vorinostat]
Outline: as §1

citarinostat = compound: O=C(CCCCCCNC(=O)c1cnc(N(c2ccccc2)c2ccccc2Cl)nc1)NO [citarinostat]
Outline: as §1

silmitasertib = compound: O=C(O)c1ccc2c(c1)nc(Nc1cccc(Cl)c1)c1ccncc12 [silmitasertib]
Outline: as §1

[5] = compound: O=C1NC(=O)C(c2cnc3ccccn23)=C1c1cn2c3c(cc(F)cc13)CN(C(=O)N1CCCCC1)CC2
Outline: as §1

[6] = compound: c1cc(OCCN2CCCCC2)cc(-c2n[nH]c3ccc(-c4nnc[nH]4)cc23)c1
Outline: as §1

Sequence of UniProt O43847 (O43847 whole entry, looked up): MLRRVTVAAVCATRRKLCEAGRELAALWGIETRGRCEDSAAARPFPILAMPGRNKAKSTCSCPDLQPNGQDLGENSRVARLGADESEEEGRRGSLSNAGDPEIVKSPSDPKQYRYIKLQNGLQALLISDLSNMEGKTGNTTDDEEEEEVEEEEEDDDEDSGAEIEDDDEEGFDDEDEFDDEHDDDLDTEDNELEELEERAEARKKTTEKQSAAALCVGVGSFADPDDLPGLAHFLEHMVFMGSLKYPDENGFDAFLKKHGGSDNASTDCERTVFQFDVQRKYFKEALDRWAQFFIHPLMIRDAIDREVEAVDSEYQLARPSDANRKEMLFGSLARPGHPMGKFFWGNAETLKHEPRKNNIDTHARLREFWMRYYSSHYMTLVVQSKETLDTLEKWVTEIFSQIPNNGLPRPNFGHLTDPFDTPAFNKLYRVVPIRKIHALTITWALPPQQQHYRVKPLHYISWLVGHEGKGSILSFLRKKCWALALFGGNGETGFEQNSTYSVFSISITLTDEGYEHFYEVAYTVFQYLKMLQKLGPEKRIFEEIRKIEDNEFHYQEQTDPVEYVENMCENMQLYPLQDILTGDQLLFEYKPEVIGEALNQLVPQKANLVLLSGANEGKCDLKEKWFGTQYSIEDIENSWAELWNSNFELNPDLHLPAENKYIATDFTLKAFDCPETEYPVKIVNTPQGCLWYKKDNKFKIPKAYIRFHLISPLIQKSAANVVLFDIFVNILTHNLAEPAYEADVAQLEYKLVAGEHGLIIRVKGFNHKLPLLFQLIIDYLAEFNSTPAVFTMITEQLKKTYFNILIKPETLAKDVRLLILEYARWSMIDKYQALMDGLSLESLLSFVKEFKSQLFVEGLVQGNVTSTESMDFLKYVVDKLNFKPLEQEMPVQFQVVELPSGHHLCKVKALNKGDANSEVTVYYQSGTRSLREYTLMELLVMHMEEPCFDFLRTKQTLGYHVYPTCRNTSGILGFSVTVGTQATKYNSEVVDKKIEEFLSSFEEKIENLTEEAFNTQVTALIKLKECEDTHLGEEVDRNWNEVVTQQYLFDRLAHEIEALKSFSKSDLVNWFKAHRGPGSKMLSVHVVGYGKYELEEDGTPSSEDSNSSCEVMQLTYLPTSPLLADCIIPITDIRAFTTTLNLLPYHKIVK
Sequence of UniProt O00483 (O00483 whole entry, looked up): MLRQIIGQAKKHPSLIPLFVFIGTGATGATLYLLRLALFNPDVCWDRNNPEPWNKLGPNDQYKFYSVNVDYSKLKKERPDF
Sequence of UniProt P40261 (P40261 whole entry, looked up): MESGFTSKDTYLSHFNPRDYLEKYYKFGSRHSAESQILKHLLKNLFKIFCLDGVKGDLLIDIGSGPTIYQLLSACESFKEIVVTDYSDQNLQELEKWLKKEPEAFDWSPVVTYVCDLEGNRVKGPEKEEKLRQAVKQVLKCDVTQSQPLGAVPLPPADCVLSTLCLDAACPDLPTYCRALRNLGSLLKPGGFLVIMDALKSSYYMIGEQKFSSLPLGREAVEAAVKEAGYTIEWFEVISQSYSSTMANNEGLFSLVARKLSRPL
Sequence of UniProt Q9BZQ8 (Q9BZQ8 whole entry, looked up): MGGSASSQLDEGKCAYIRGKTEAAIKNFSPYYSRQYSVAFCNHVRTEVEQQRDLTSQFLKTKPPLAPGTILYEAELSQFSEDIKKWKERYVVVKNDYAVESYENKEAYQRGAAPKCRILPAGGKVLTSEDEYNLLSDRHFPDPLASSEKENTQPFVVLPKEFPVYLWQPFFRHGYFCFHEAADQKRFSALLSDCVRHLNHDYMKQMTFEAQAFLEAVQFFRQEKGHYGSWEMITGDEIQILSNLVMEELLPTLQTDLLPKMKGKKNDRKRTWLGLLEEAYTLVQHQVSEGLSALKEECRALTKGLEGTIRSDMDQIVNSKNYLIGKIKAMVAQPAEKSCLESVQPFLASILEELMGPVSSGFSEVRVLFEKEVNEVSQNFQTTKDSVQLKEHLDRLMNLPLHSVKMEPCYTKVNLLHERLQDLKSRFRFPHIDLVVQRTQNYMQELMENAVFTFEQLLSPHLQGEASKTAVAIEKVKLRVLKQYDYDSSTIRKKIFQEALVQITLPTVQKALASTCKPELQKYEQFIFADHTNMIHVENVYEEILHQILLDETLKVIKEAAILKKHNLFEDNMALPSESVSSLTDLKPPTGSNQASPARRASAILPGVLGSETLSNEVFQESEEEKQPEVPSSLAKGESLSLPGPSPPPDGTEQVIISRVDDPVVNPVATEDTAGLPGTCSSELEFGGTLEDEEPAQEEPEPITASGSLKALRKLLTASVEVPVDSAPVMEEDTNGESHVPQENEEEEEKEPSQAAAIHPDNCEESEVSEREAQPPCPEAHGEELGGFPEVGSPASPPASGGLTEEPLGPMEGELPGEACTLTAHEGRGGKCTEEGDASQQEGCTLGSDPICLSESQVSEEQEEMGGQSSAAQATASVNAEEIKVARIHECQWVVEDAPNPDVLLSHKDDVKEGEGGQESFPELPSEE
Sequence of UniProt P55209 (P55209 whole entry, looked up): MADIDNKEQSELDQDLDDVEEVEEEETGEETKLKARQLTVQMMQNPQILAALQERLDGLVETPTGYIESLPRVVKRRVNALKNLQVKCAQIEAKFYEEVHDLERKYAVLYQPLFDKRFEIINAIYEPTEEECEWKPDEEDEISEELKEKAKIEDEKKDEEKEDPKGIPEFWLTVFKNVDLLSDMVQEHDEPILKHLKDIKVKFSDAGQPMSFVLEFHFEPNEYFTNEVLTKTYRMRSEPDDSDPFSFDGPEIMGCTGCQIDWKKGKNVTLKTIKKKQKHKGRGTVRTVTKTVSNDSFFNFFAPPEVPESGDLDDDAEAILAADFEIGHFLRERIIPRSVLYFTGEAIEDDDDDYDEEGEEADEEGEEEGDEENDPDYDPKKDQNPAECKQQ
Sequence of UniProt Q96PU5 (Q96PU5 whole entry, looked up): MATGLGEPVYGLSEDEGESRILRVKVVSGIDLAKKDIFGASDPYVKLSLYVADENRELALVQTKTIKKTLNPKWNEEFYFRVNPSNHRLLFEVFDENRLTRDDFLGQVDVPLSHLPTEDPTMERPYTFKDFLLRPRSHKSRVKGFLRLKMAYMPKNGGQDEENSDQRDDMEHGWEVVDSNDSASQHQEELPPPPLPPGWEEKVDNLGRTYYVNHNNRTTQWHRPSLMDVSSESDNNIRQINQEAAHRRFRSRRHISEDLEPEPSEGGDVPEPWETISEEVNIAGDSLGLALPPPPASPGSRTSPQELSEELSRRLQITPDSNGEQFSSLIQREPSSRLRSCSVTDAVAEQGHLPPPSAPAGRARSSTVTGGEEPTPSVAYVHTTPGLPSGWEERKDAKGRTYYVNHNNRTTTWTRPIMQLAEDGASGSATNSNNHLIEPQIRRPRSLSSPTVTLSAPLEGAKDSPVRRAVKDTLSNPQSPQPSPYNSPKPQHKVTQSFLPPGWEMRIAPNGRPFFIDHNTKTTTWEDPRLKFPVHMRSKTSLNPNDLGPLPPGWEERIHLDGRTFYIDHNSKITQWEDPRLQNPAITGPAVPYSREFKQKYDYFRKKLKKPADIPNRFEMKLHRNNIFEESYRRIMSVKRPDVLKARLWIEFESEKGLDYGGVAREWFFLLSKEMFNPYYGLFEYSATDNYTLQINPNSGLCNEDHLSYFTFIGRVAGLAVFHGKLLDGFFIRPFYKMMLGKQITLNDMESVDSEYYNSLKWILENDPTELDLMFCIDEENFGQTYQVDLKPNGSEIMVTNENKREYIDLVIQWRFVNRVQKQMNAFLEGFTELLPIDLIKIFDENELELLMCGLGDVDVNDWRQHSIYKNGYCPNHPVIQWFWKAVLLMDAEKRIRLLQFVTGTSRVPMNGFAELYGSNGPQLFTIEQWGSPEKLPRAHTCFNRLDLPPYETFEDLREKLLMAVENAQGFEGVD
Sequence of UniProt Q16621 (Q16621 whole entry, looked up): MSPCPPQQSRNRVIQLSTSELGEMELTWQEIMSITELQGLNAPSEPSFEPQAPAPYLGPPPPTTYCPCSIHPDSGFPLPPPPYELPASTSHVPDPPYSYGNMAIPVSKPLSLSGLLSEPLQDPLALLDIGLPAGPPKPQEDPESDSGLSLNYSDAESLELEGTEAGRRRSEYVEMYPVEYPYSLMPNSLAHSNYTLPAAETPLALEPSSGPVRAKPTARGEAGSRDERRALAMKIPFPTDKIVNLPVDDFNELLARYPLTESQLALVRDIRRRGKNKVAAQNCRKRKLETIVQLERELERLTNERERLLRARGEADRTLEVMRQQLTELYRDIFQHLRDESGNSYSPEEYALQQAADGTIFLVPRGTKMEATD
Sequence of UniProt Q9BT67 (Q9BT67 whole entry, looked up): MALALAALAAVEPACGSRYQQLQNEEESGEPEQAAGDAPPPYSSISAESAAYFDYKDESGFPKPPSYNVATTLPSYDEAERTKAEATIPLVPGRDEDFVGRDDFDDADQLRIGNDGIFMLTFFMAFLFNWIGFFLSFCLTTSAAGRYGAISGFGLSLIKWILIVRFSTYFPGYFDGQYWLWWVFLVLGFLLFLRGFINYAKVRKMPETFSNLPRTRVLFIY
Sequence of UniProt P56556 (P56556 whole entry, looked up): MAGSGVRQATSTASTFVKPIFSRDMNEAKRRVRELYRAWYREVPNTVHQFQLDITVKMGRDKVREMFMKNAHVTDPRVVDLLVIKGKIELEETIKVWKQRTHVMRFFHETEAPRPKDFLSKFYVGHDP
Sequence of UniProt Q96I59 (Q96I59 whole entry, looked up): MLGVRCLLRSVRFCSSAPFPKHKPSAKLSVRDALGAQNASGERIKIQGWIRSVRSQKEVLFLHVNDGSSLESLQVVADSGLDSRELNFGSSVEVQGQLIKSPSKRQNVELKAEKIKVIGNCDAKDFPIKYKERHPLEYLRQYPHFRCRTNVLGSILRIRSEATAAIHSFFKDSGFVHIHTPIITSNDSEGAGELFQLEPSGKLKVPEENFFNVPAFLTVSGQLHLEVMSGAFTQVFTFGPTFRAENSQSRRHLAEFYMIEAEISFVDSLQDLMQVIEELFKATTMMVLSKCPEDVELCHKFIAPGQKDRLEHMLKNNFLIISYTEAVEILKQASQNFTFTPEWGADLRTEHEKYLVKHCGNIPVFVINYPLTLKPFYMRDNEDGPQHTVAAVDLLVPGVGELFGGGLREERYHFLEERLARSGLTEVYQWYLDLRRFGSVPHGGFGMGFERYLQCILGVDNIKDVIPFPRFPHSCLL

Row | Target | log2 fold change [1] | log2 fold change [2] | log2 fold change [3] | log2 fold change [4] | log2 fold change (entinostat) | log2 fold change (vorinostat) | log2 fold change (citarinostat) | log2 fold change (silmitasertib) | log2 fold change [5] | log2 fold change [6]
1 | MITD1 (UniProt Q8WV92) | 0.016 | -0.018 | -0.387 | -0.059 | -0.08 | 0.057 | -0.135 | 0.14 | -0.176 | 0.228
2 | NAP1L1 (UniProt P55209) | -0.084 | 0.049 | -0.01 | -0.016 | 0.02 | 0.008 | -0.01 | 0.069 | -0.038 | 0.069
3 | NUP210 (UniProt Q8TEM1) | 0.022 | -0.173 | -0.19 | -0.126 | 0.047 | 0.054 | 0.022 | -0.033 | -0.004 | -0.023
4 | MYH11 isoform 2 (UniProt P35749) | 0.056 | 0.018 | -0.017 | 0.046 | 0.015 | 0.121 | 0.027 | -0.003 | -0.009 | -0.034
5 | MON2 isoform 5 (UniProt Q7Z3U7) | -0.023 | 0.012 | -0.107 | -0.038 | -0.003 | 0.097 | 0.056 | 0.021 | -0.006 | -0.003
6 | NDUFA6 (UniProt P56556) | -0.023 | 0.028 | -0.113 | -0.083 | 0.056 | 0.118 | 0.036 | -0.016 | -0.131 | -0.011
7 | NECTIN2 (UniProt Q92692) | 0 | 0.107 | 0.056 | 0.099 | -0.029 | -0.041 | 0.034 | -0.081 | -0.03 | -0.006
8 | NRDC isoform 2 (UniProt O43847) | -0.01 | -0.044 | -0.057 | -0.036 | 0.043 | 0.04 | 0.024 | 0.025 | -0.05 | -0.06
9 | NDFIP1 (UniProt Q9BT67) | 0.104 | -0.16 | -0.029 | -0.249 | -0.291 | -0.051 | 0.025 | 0.27 | 0.352 | 0.007
10 | PAAF1 (UniProt Q9BRP4) | 0.028 | -0.011 | -0.078 | 0.019 | 0.006 | -0.013 | -0.003 | -0.001 | 0.014 | -0.025
11 | NDUFA9 (UniProt Q16795) | -0.025 | -0.089 | -0.112 | -0.091 | 0.039 | 0.065 | 0.037 | -0.016 | -0.104 | 0.017
12 | NARS2 (UniProt Q96I59) | -0.05 | 0.057 | -0.142 | -0.02 | 0.012 | 0 | 0.043 | -0.04 | -0.064 | -0.026
13 | MOV10 (UniProt Q9HCE1) | 0.007 | 0.031 | 0.178 | 0.018 | 0.016 | -0.02 | -0.054 | 0.133 | 0.187 | -0.164
14 | MINK1 (UniProt Q8N4C8) | 0.006 | -0.032 | -0.097 | 0.005 | 0.045 | 0.057 | 0.077 | -0.041 | 0.015 | -0.119
15 | NDUFAF6 (UniProt Q330K2) | 0 | -0.152 | -0.291 | 0 | 0.026 | 0.122 | 0.086 | -0.02 | -0.065 | -0.031
16 | MRPL46 (UniProt Q9H2W6) | -0.067 | 0.009 | 0.023 | -0.014 | -0.003 | 0.011 | 0.007 | 0.005 | 0.028 | -0.062

Row | Target | log2 fold change [1] | log2 fold change [2] | log2 fold change [3] | log2 fold change [4] | log2 fold change (entinostat) | log2 fold change (vorinostat) | log2 fold change (citarinostat) | log2 fold change (silmitasertib) | log2 fold change [5] | log2 fold change [6]
17 | NIBAN1 (UniProt Q9BZQ8) | -0.118 | -0.036 | -0.169 | -0.036 | 0.073 | 0.106 | 0.123 | 0.029 | -0.069 | -0.106
18 | OXA1L (UniProt Q15070) | 0.019 | -0.021 | -0.04 | -0.025 | -0.021 | 0.005 | 0.017 | 0.02 | -0.038 | 0.113
19 | NME2P1 (UniProt O60361) | 0.07 | -0.146 | -0.124 | -0.306 | -0.01 | 0.036 | -0.114 | 0.048 | -0.011 | -0.161
20 | NUCKS1 (UniProt Q9H1E3) | -0.405 (active) | 0.035 | 0.014 | 0.04 | -0.01 | -0.08 | -0.022 | -0.008 | -0.044 | 0.079
21 | NDUFA4 (UniProt O00483) | 0.026 | 0.009 | -0.075 | -0.013 | 0.061 | -0.11 | 0.037 | -0.005 | -0.056 | -0.098
22 | NPC1 (UniProt O15118) | 0.002 | 0.039 | -0.196 | -0.017 | -0.049 | 0.004 | 0.017 | 0.031 | 0.027 | -0.106
23 | NEK3 (UniProt P51956) | 0.09 | 0.156 | -0.119 | 0.011 | 0.016 | -0.256 | 0.099 | 0.043 | -0.017 | -0.063
24 | NME1 isoform 2 (UniProt P15531) | 0.012 | -0.017 | -0.003 | -0.003 | -0.064 | 0.103 | -0.089 | -0.138 | -0.089 | -0.253
25 | MRPS9 (UniProt P82933) | -0.03 | -0.011 | -0.117 | 0.018 | 0.008 | 0.167 | 0.035 | -0.083 | -0.019 | -0.081
26 | NNMT (UniProt P40261) | 0.013 | -0.04 | -0.179 | -0.037 | -0.056 | 0.128 | -0.023 | 0.013 | -0.042 | 0.139
27 | MRPS18B (UniProt Q9Y676) | 0.133 | 0 | 0.021 | 0.105 | -0.047 | 0.08 | -0.03 | -0.061 | -0.03 | -0.026
28 | NFE2 (UniProt Q16621) | 0.035 | -0.049 | -0.091 | -0.062 | -0.024 | 0.055 | 0.04 | 0.145 | -0.037 | 0.006
29 | NEDD4L (UniProt Q96PU5) | -0.045 | -0.062 | -0.06 | -0.074 | 0.075 | 0.062 | -0.001 | 0.114 | -0.006 | -0.034
30 | NELFB isoform 2 (UniProt Q8WX92) | -0.021 | -0.016 | -0.074 | -0.107 | 0.062 | 0.059 | 0.102 | 0.021 | -0.086 | -0.001
31 | NFX1 (UniProt Q12986) | 0.157 | 0.008 | 0.659 (active) | 0.045 | 0.014 | -0.016 | -0.033 | -0.006 | -0.018 | -0.019
